SMILES strings stand for the structures.

In the first assay the test system is Plasmodium falciparum. In words: GSK_TCMDC: Inhibition of Plasmodium falciparum Dd2 in whole red blood cells, using parasite LDH activity as an index of growth. Test compounds present at 2uM. Type of assay: functional.
As to `COc1cc(NC(=O)Nc2ccnc3ccccc23)cc(OC)c1.Cl`, the Inhibition (in general, the change of the read-out against control, counted positive when it falls) amounted to 34%.
The compound `CCNc1cc(C)nc(Nc2ccc(NC(=O)C3CCCC3)cc2)n1` registered an Inhibition of 69%.
On the same count and under the same terms, the same measure for `O=C(N[C@@H](CC1CCCCC1)C(=O)NCc1cccc(C(F)(F)F)c1)c1ccc(O)c(-c2ccc(Cl)c(Cl)c2)c1`: 100%.
The compound `COc1cc2nc(N3CCC(CNC(=O)c4ccc(-c5ccc(C(=O)N(C)C)cc5O)cc4)CC3)nc(N)c2cc1OC` had an Inhibition of 90%.
The compound `N#Cc1ccc(-c2ccc(C(=O)NC3CCN(CCN4CCC(c5cn(CCOC6CCCCO6)c6ccccc56)CC4)CC3)cc2)cc1` (stereo not given) came in with an Inhibition of 86%.
`CC(C)c1ccc(CN2CCC(NC(=O)c3ccc(-c4cccc(F)c4)s3)CC2)cc1.O=C(O)C(F)(F)F` gave an Inhibition of 12%.
In the case of `Cc1ccc(S(=O)(=O)N2CCN(C(=O)c3cc(-c4ccccc4)n[nH]3)CC2)cc1`, the Inhibition was 88%.
For `CCc1cn(CC(=O)N(CCOc2ccc(-c3ccc(C(F)(F)F)cc3)cc2)CCN(CC)CC)c(SCc2ccc(F)cc2)nc1=O`, the Inhibition is 29%.
Same read-out and setting: the result for `CCNc1cc(C(=O)N[C@@H](Cc2ccccc2)[C@H](O)CNCc2cc(OC)cc(OC)c2)cc(N2CCCC2=O)c1.Cl` reads 75%; that for `CCn1c(-c2nonc2N)nc2cnc(Oc3cccc(NC(=O)c4ccc(OCCN5CCCC5)cc4)c3)cc21`, 1%; that for `CCCCN(CCCC)Cc1cc2ccccc2cc1O.Cl`, 98%.
Same read-out and setting: the same measure for `Cc1ccc(C)c(Cn2c(N3CCC(C(=O)NCc4cccs4)CC3)nc3ccccc32)c1`: 73%; for `CC(C)COc1ccc(Cl)cc1Cc1ccc(-c2nc3cc(F)c(F)cc3[nH]2)o1`: 96%.
As to `O=C(O)C(F)(F)F.c1ccc(CN2CCC(NCc3ccccc3-c3cccc(CNC4CCCC4)c3)CC2)cc1`, the Inhibition worked out at 59%.
On the same count and under the same terms, the result for `O=C(Cn1c(CCc2cccc(F)c2F)cc(=O)c2ccccc21)N(Cc1ccc(-c2ccc(C(F)(F)F)cc2)cc1)C1CCN(CCN2CCOCC2)CC1.O=C(O)C(O)C(O)C(=O)O` reads 41%; that for `NC(=O)c1cnc2cc(-c3ccncc3)cc(Nc3ccc(NC(=O)C4CCCCC4)cc3)c2c1`, 99%; that for `CCOc1ccc2[nH]c(C)cc(=NN=Cc3ccncc3)c2c1`, 78%.
Still for that read-out and setting: the same measure for `COc1ccc2ncc(Cl)c(CCN3CC[C@@H](CNCc4cc5c(cn4)OCS5)C3)c2n1.Cl`: 31%; for `COCCNCc1cccc(-c2ccc3c(Nc4ccc(Oc5cccnc5)cc4)ccnc3c2)c1`: 99%; for `CC(C)N1CCC(Oc2ccc(CN3CCN(C(c4ccccc4)c4ccc(Cl)cc4)CC3)cc2)CC1.Cl` (stereo not given): 46%.
On the same count and under the same terms, the result for `Cc1cc(NCCC(=O)NCCOc2ccccc2)nc(Nc2ccccc2)n1.O=C(O)C(F)(F)F` reads 55%; that for `CC(=O)Nc1ccc(COc2ccc(Nc3ccnc4cc(-c5ccccn5)ccc34)cc2)cc1.Cl`, 94%.
In turn, `O=C(NCCCCN1CCC(c2ccc3ccccc3c2O)CC1)c1ccc(NC(=O)c2ccc(Cl)cc2)cc1` gave an Inhibition of 89%.
In turn, `COc1ccc(CNCCc2cccs2)cc1-c1ccc(S(=O)(=O)NCCN2CCCC2)cc1.O=C(O)C(F)(F)F` registered an Inhibition of 30%.
Compound `Cc1cccc2nc(-c3cccc(-c4cccc(CNCc5ccccc5)c4)c3)[nH]c12.O=C(O)C(F)(F)F` had an Inhibition of 56%.
The same measure, in the same setting: the result for `Cc1cnc(C(=O)Nc2ccc3c(c2)CCCN(Cc2c[nH]c4cnccc24)C3)cn1.O=CO` reads 20%.

Another assay relates to HepG2. In words: GSK_TCMDC: Percent inhibition of human HepG2 cell line. Test compounds present at 10uM. Type of assay: functional.
`CC(C)(C)c1ccc(CN2CCCCC(NC(=O)c3cc(-c4cccc(Cl)c4)cs3)C2)cc1.O=C(O)C(F)(F)F` (stereo not given) came in with an Inhibition of 11%.
Compound `CN1CCN(c2nc(NCCc3ccc(O)cc3)nc(NCc3ccccc3-c3ccc(C(F)(F)F)cc3)n2)CC1` registered an Inhibition of 35%.
On the same count and under the same terms, the result for `CCCc1ccc(S(=O)(=O)Nc2ccc3c(c2)CCC3)cc1` reads 8%; that for `Br.CCSc1ccccc1CON1C(=N)N=C(N)NC1(C)C`, 62%.
Same read-out and setting: the result for `COc1ccc(C2CCC(NCCCCNC(=O)c3ccc(NC(=O)c4ccc(Cl)cc4)cc3)CC2)cc1` (stereo not given) reads 23%.
Same read-out and setting: the same measure for `Cc1ccc(C)c(CC(=O)N2CCC(n3c(C)nc4ccc(F)cc43)CC2)c1`: 0%.
`O=C(N[C@@H](CC1CCCCC1)C(=O)NC1CCCCC1)c1ccc(O)c(-c2cccc(C(F)(F)F)c2)c1` returned an Inhibition of 0%.
Same read-out and setting: the same measure for `COc1ccc(NC(=O)[C@H](Cc2ccccc2)Nc2cc(C)nc(Nc3ccccc3)n2)cc1.O=C(O)C(F)(F)F`: 0%; for `Cc1nn(-c2ccccc2)nc1C(=O)N(Cc1ccc(-c2ccc(CNCCc3ccc(S(C)(=O)=O)cc3)cn2)cc1)C(C)CN(C)C.O=C(O)C(F)(F)F` (stereo not given): 25%; for `O=C(/C=C/c1ccccc1Cl)Nc1ccc(Br)c(OCCN2CCN(CCN3CCOCC3)CC2)c1.O=C(O)C(=O)O`: 22%.
Same read-out and setting: the same measure for `CC(C)c1ccc(NC(=O)Nc2ccc(CCNCCCc3ccccc3)cc2)cc1`: 22%; for `O=C(/C=C/c1ccc(Cl)c(Cl)c1)NCCCCCN1CCC(NC(=O)Nc2cccc(Cl)c2)CC1`: 52%; for `Cn1nccc1C(=O)NCCNCc1ccc(-c2ccc(-c3nc4cc(C(F)(F)F)ccc4[nH]3)s2)cc1.O=C(O)C(F)(F)F`: 48%.
Compound `COc1cc(NC(=O)Nc2ccnc3ccccc23)cc(OC)c1.Cl` gave an Inhibition of 11%.
`CCNc1cc(C)nc(Nc2ccc(NC(=O)C3CCCC3)cc2)n1` yielded an Inhibition of 13%.
The compound `O=C(N[C@@H](CC1CCCCC1)C(=O)NCc1cccc(C(F)(F)F)c1)c1ccc(O)c(-c2ccc(Cl)c(Cl)c2)c1` registered an Inhibition of 0%.
Turning to `COc1cc2nc(N3CCC(CNC(=O)c4ccc(-c5ccc(C(=O)N(C)C)cc5O)cc4)CC3)nc(N)c2cc1OC`, the Inhibition worked out at 2%.
The same measure, in the same setting: the result for `N#Cc1ccc(-c2ccc(C(=O)NC3CCN(CCN4CCC(c5cn(CCOC6CCCCO6)c6ccccc56)CC4)CC3)cc2)cc1` (stereo not given) reads 48%; that for `CC(C)c1ccc(CN2CCC(NC(=O)c3ccc(-c4cccc(F)c4)s3)CC2)cc1.O=C(O)C(F)(F)F`, 47%.
As to `Cc1ccc(S(=O)(=O)N2CCN(C(=O)c3cc(-c4ccccc4)n[nH]3)CC2)cc1`, the Inhibition is listed as 0%.
The same measure, in the same setting: the result for `CCc1cn(CC(=O)N(CCOc2ccc(-c3ccc(C(F)(F)F)cc3)cc2)CCN(CC)CC)c(SCc2ccc(F)cc2)nc1=O` reads 46%.
Consider `CCNc1cc(C(=O)N[C@@H](Cc2ccccc2)[C@H](O)CNCc2cc(OC)cc(OC)c2)cc(N2CCCC2=O)c1.Cl`, for which the Inhibition is reported as 0%.
The same measure, in the same setting: the same measure for `CCn1c(-c2nonc2N)nc2cnc(Oc3cccc(NC(=O)c4ccc(OCCN5CCCC5)cc4)c3)cc21`: 25%.
On the same count and under the same terms, the result for `CCCCN(CCCC)Cc1cc2ccccc2cc1O.Cl` reads 9%.
On the same count and under the same terms, the result for `Cc1ccc(C)c(Cn2c(N3CCC(C(=O)NCc4cccs4)CC3)nc3ccccc32)c1` reads 0%; that for `CC(C)COc1ccc(Cl)cc1Cc1ccc(-c2nc3cc(F)c(F)cc3[nH]2)o1`, 27%; that for `O=C(O)C(F)(F)F.c1ccc(CN2CCC(NCc3ccccc3-c3cccc(CNC4CCCC4)c3)CC2)cc1`, 35%.
In turn, `O=C(Cn1c(CCc2cccc(F)c2F)cc(=O)c2ccccc21)N(Cc1ccc(-c2ccc(C(F)(F)F)cc2)cc1)C1CCN(CCN2CCOCC2)CC1.O=C(O)C(O)C(O)C(=O)O` showed an Inhibition of 53%.
In turn, `NC(=O)c1cnc2cc(-c3ccncc3)cc(Nc3ccc(NC(=O)C4CCCCC4)cc3)c2c1` showed an Inhibition of 58%.
On the same count and under the same terms, the same measure for `CCOc1ccc2[nH]c(C)cc(=NN=Cc3ccncc3)c2c1`: 8%; for `COc1ccc2ncc(Cl)c(CCN3CC[C@@H](CNCc4cc5c(cn4)OCS5)C3)c2n1.Cl`: 22%.
The same measure, in the same setting: the result for `COCCNCc1cccc(-c2ccc3c(Nc4ccc(Oc5cccnc5)cc4)ccnc3c2)c1` reads 58%; that for `CC(C)N1CCC(Oc2ccc(CN3CCN(C(c4ccccc4)c4ccc(Cl)cc4)CC3)cc2)CC1.Cl` (stereo not given), 44%.
`Cc1cc(NCCC(=O)NCCOc2ccccc2)nc(Nc2ccccc2)n1.O=C(O)C(F)(F)F` had an Inhibition of 26%.
Same read-out and setting: the same measure for `CC(=O)Nc1ccc(COc2ccc(Nc3ccnc4cc(-c5ccccn5)ccc34)cc2)cc1.Cl`: 99%; for `O=C(NCCCCN1CCC(c2ccc3ccccc3c2O)CC1)c1ccc(NC(=O)c2ccc(Cl)cc2)cc1`: 34%.
Regarding `COc1ccc(CNCCc2cccs2)cc1-c1ccc(S(=O)(=O)NCCN2CCCC2)cc1.O=C(O)C(F)(F)F`, the Inhibition is given as 30%.
The compound `Cc1cccc2nc(-c3cccc(-c4cccc(CNCc5ccccc5)c4)c3)[nH]c12.O=C(O)C(F)(F)F` returned an Inhibition of 3%.
Regarding `Cc1cnc(C(=O)Nc2ccc3c(c2)CCCN(Cc2c[nH]c4cnccc24)C3)cn1.O=CO`, the Inhibition came to 0%.

For the origin of these results see ChEMBL document CHEMBL1157539, “Thousands of chemical starting points for antimalarial lead identification” (Nature, 2010).
